# Beta2AR agonist = beta2AR agonists driving receptor internalization, primary screen, cell-based, FAP fluorogen, flow cytometry. Beta-2 adrenergic receptor (Homo sapiens), P07550. Am2.2-beta2AR cells. response, % (concentration not given with the values). 340,000 compounds, 0.43% hits. AID 504454, 2011;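 active means response above a set limit, near 3 SD of response in nonfluorescent compounds, cut at about 42% in these data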
# Target sequence (P07550 whole entry, looked up): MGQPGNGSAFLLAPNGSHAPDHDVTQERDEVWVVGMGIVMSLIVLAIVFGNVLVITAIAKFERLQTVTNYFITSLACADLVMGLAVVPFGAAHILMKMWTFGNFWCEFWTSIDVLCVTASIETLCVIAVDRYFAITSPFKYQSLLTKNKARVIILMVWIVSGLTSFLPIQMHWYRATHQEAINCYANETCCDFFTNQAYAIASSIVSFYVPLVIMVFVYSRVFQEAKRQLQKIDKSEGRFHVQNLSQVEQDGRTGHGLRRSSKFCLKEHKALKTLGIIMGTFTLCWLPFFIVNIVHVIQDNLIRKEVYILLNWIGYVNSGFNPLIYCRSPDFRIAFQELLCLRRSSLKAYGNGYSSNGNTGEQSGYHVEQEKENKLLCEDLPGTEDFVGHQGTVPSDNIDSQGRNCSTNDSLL
# PfHsp90 set2 = growth inhibition of PfHsp90-expressing yeast, primary screen, antimalarial PfHsp90 inhibitor project, S. cerevisiae, BacTiter-Glo luminescence, single point, set 2 | BacTiter-Glo ATP, 48 h; yeast lacking PDR1 and PDR3 efflux regulators | inhibition, % at 9.4 µM | 310,000 compounds, 0.32% hits | AID 504621, 2011;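 active means every replicate shows inhibition above about 80%, whatever the replicate mean, limit read from the data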;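 further: 0% = DMSO neutral controls and 100% = 20 µM radicicol positive controls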
# TIM10 inh = growth inhibitors of isogenic TIM10 control yeast, primary screen, counter-screen for tim10-1 yeast inhibitor project, luminescence, uHTS; inhibition, % at 10 µM; S. cerevisiae TIM10 strain growth, BacTiter-Glo luminescence, 24 h; 330,000 compounds, 1.4% hits;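 active means inhibition of 40% or more at the single tested concentration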;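 further: wild-type TIM10 isogenic control strain grown at permissive 25 °C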
# tim10-1 inh = growth inhibitors of tim10-1 mutant yeast, primary screen, luminescence, uHTS | S. cerevisiae tim10-1 ts strain growth, BacTiter-Glo, 24 h | AID 463190, 2010 | 330,000 compounds, 2.2% hits | inhibition, % at 20 µM;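 active means inhibition of at least 40%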;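 further: mutant grown at 25 °C; 0% = DMSO wells with yeast and 100% = wells holding no yeast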
# tim23-1 inh = growth inhibitors of tim23-1 mutant yeast, primary screen, luminescence, uHTS | S. cerevisiae tim23-1 growth, BacTiter-Glo luminescence, 24 h | inhibition, % at 20 µM | 330,000 compounds, 1.3% hits | AID 463212, 2010;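 active means growth inhibition of the mutant yeast at or above 50%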;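 further: temperature-sensitive mutant grown at 25 °C; plate controls were DMSO-treated mutant yeast for no effect and medium wells lacking yeast for full effect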
# tim10-1 confirm = growth inhibitors of tim10-1 mutant yeast, confirmation, single concentration, luminescence, S. cerevisiae; shares compounds with tim10-1 inh; S. cerevisiae tim10-1 ts strain growth, BacTiter-Glo, 24 h; inhibition, % at 20 µM; 7,400 compounds, 56% hits;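 active means inhibition of yeast growth at or above a set limit in either of two repeat tests at 20 µM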;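 further: tim10-1 mutant grown at permissive 25 °C to find synthetic lethal compounds; 0% = DMSO yeast wells and 100% = medium wells without yeast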
# tim10 confirm = growth inhibitors of wild-type TIM10 yeast, confirmation, counter-screen for tim10-1 synthetic lethality project, single concentration, luminescence, S. cerevisiae; shares compounds with TIM10 inh; S. cerevisiae tim10 strain growth, BacTiter-Glo luminescence, 24 h; inhibition, % at 10 µM; 4,600 compounds, 63% hits; AID 463215, 2010;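 active means inhibition of yeast growth at or above a set limit in either of two replicates at 10 µM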;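 further: this counterscreen used the strain with wild-type TIM10; 0% = yeast with DMSO and 100% = medium wells lacking yeast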
# tim23-1 confirm = tim23-1 mutant yeast growth inhibitors, confirmation, luminescence, single concentration | 4,400 compounds, 83% hits | S. cerevisiae tim23-1 growth, BacTiter-Glo luminescence, 24 h | inhibition, % at 20 µM | AID 463218, 2010 | shares compounds with tim23-1 inh;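 active means inhibition above about 39% in either of two replicate wells at 20 µM, limit read from the data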;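 further: temperature-sensitive tim23-1 mutant grown at 25 °C; 0% = DMSO wells with yeast and 100% = medium wells without yeast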
# * hit, by the source's call; . = no result given. In the library only some 3.8% were active in any assay of this set; here they are far more common.
SMILES,Beta2AR agonist,PfHsp90 set2,TIM10 inh,tim10-1 inh,tim23-1 inh,tim10-1 confirm,tim10 confirm,tim23-1 confirm
O=C(Nc1ccc2nc(-c3ccccc3)[nH]c2c1)c1cccs1,-7,-26,47*,-22,59*,.,20,69*
Cc1ccc(S(=O)(=O)Nc2cc(Cl)c(O)c3ncccc23)cc1,4,104*,45*,62*,73*,29,49*,82*
COc1ccc(C(=O)Cn2c(C)nc([N+](=O)[O-])c2Br)cc1,6,16,18,15,26,.,.,.
O=S1(=O)C=C(Sc2nc3ccccc3s2)c2ccccc21,.,.,77*,69*,66*,65*,86*,12
CC(C)Cn1c(=O)c(CCC(=O)Nc2ccc(N3CCOCC3)cc2)nc2cc(Cl)ccc21,11,-11,12,17,19,.,.,.
CC(=O)Oc1cccc(/C=c2\sc3nc(-c4ccco4)nn3c2=O)c1,7,-2,16,54*,61*,43*,.,63*
N/C(Cc1ccc([N+](=O)[O-])cc1)=N\OC(=O)c1ccccc1F,8,9,64*,72*,59*,72*,52*,54*
CCS(=O)(=O)c1ncc(Cl)c(C(=O)Nc2ccc(S(=O)(=O)N(C)c3ccccc3)cc2)n1,-294,4,6,27,32,.,.,.
CC(=O)C1=C(C)NC(SCC(=O)c2ccc(Cl)cc2Cl)=C(C#N)C1c1ccco1 (stereo unspecified),28,-23,27,55*,53*,43*,.,50*
CC(=O)c1nnn(-c2nc(N)nc(N(c3ccccc3)c3ccccc3)n2)c1C,-10,26,9,7,8,.,.,.
CCN=c1sc(C(=O)NCCc2ccccc2)cc(=O)n1CC,10,4,43*,51*,66*,48*,11,52*
CCOC(=O)c1c(-c2ccccc2)csc1NC(=O)CCN1C(=O)c2ccccc2C1=O,-8,-7,-19,17,22,.,.,.
CN(Cc1ccccc1)C(=O)c1ccc([N+](=O)[O-])o1,7,-15,75*,68*,50*,69*,72*,64*
NC(=O)c1ccc(NC(=O)COC(=O)C2COc3ccccc3O2)cc1 (stereo unspecified),0,10,-3,-2,-1,.,.,.
O=S1(=O)C=C(Sc2nnc(-c3ccccc3)o2)c2ccccc21,-407,111*,91*,94*,57*,92*,91*,85*
Cc1ccccc1/C(N)=N/OC(=O)/C=C/c1ccccc1,9,-2,76*,76*,73*,52*,68*,56*
CCC(/C=C1\Sc2ccc(OC)cc2N1CCO)=C\c1sc2ccc(OC)cc2[n+]1CCO,23,49,49*,62*,64*,49*,-24,53*
CC1CCCCC1NC(=O)COC(=O)COc1ccccc1F (stereo unspecified),0,4,-5,13,20,.,.,.
OCc1ccccc1SSc1ccccc1CO,13,.,15,26,38,.,.,.
O=Nc1ccc(NOC(=O)c2ccccc2)cc1,0,2,46*,44*,59*,54*,53*,70*
Cc1ccc(NCc2nnc(SCC(=O)N3CCCc4ccccc43)o2)c(C)c1,-2,.,6,37,5,.,.,.
COc1ccccc1NC(=O)c1ccc2[nH]c(C)c(C)c2c1,18,9,16,24,22,.,.,.
O=S(=O)(c1ccccc1)N1N=C(c2ccccc2)CC1c1ccccc1F (stereo unspecified),-4,-4,24,35,35,.,.,.
Cc1ccc(NCc2cccc(B(O)O)c2)cc1,3,-17,.,.,.,.,.,.
CCc1ccccc1NC(=S)N(CCN1CCCCC1)Cc1ccco1,-2,10,-15,11,18,.,.,.
SMILES,Beta2AR agonist,PfHsp90 set2,TIM10 inh,tim10-1 inh,tim23-1 inh,tim10-1 confirm,tim10 confirm,tim23-1 confirm
COC(=O)CC1COc2ccccc2N1C(=O)c1ccc(Br)cc1 (stereo unspecified),3,7,30,16,20,.,.,.
O=C(CCNc1cccc(F)c1)c1cccc([N+](=O)[O-])c1,0,-20,-1,35,19,.,.,.
Cn1c(N2CCCC2)nc2c1c(=O)n(Cc1ccc(Cl)cc1)c(=O)n2C,-4,9,56*,55*,53*,40*,35*,60*
O=C(CSc1nnc(C2CC2)n1-c1ccccc1)N1CCCC1,-7,.,0,9,1,.,.,.
COCCN(CCOC)c1nc(-c2ccc(C)cc2)nc2ccccc12,1,12,-1,24,35,.,.,.
CC(=O)O[C@H]1[C@H](C)OC=C[C@@H]1OC(C)=O,0,22,-1,0,6,.,.,.
CC1(C)CC[C@]2(C(=O)O[C@@H]3O[C@H](CO)[C@@H](O)[C@H](O)[C@H]3O)CC[C@]3(C)C(=CCC4[C@@]5(C)CC[C@H](O[C@@H]6O[C@H](C(=O)O)[C@@H](O[C@H]7OC[C@@H](O)[C@@H](O)[C@@H]7O)[C@H](O)[C@H]6O)C(C)(C)C5CC[C@]43C)[C@@H]2C1 (stereo partly specified),5,-7,-7,6,14,.,.,.
CC1CCCCN1C(=O)CN1C(=O)c2ccccc2S1(=O)=O (stereo unspecified),-3,-9,-1,1,-18,.,.,.
N#CC1=C(N)OC(c2ccccc2)=C(C#N)C1c1ccc2c(c1)OCO2 (stereo unspecified),-20,-35,82*,62*,72*,56*,71*,75*
Cc1nn(-c2ccccc2)c(C)c1/C=N/Nc1nc2ccccc2[nH]1,6,-8,48*,45*,52*,18,19,41*
O=C1C2C(C(=O)N1/N=C/c1ccc([N+](=O)[O-])o1)C1C=CC2C12CC2 (stereo unspecified),-10,4,43*,57*,64*,50*,-14,62*
CN(c1ccccc1)S(=O)(=O)c1cccc(C(=O)NCCCN2CCCC2=O)c1,-6,-1,-1,-3,-3,.,.,.
O=C(N/N=C/c1ccccc1F)NC12CC3CC(CC(C3)C1)C2,9,-6,14,31,41,.,.,.
CCCC1SCC(C)(C)NC1=O (stereo unspecified),-2,.,.,.,.,.,.,.
CCc1ccc(-c2cc(C(=O)Nn3cnnc3)c3ccccc3n2)cc1,6,46,22,54*,53*,36*,.,40*
S=C(NCCc1ccccc1)NC1CCC(NC(=S)NCCc2ccccc2)CC1 (stereo unspecified),-2,-11,-6,6,-8,.,.,.

# Screening data deposited in PubChem BioAssay by several laboratories.
